Data published in PubChem BioAssay AID1159580 (chemical genetic matrix, 2015).
The whole screen tested about 5,500 compounds, of which about 2,000 (36%) were called active. Inconclusive results (about 18%) are left out. No stated cut-off is given here; in the data, active means normalized growth mostly below about 0.91 (no sharp cut-off); inconclusive means no clear call, values can overlap the other calls; inactive means mostly above about 0.92. The list shows a part of the results.

Assay: chemical genetic growth profiling, strain panel (AID 1159580);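 further: tested at 20 µM; growth read once vehicle control cultures reached saturation at 30 °C; 1 = growth at the plate median or of vehicle wells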
Details: growth OD

Measured: normalized growth

Nc1ccc(S(=O)(=O)Nc2ncccn2)cc1
inactive: S. cerevisiae deletion strains, locus YJR066W, strain TOR1, stronger effect = lower value 0.92 | S. cerevisiae deletion strains, locus YJR075W, strain HOC1, stronger effect = lower value 0.992 | S. cerevisiae deletion strains, locus YKL009W, strain mrt4, stronger effect = lower value 1.01 | S. cerevisiae deletion strains, locus YKL068W, stronger effect = lower value 0.989 | S. cerevisiae deletion strains, locus YKL085W, strain MDH1 (second series), stronger effect = lower value 0.996 | S. cerevisiae deletion strains, locus YKL085W, strain MDH1, stronger effect = lower value 0.996 | S. cerevisiae deletion strains, locus YKL160W, strain elf1, stronger effect = lower value 1.01 | S. cerevisiae deletion strains, locus YKL190W, strain CNB1, stronger effect = lower value 0.989 | S. cerevisiae deletion strains, locus YKR001C, strain vps1, stronger effect = lower value 1 | S. cerevisiae deletion strains, locus YKR026C, strain gcn3, stronger effect = lower value 0.966 | S. cerevisiae deletion strains, locus YKR091W, strain srl3, stronger effect = lower value 0.978 | S. cerevisiae deletion strains, locus YLL001W, strain dnm1, stronger effect = lower value 0.977 | S. cerevisiae deletion strains, locus YLL026W, stronger effect = lower value 0.999 | S. cerevisiae deletion strains, locus YLL041C, strain sdh2, stronger effect = lower value 0.997 | S. cerevisiae deletion strains, locus YLR027C, strain aat2, stronger effect = lower value 0.983 | S. cerevisiae deletion strains, locus YLR039C, strain RIC1, stronger effect = lower value 0.999 | S. cerevisiae deletion strains, locus YLR058C, strain SHM2, stronger effect = lower value 0.976 | S. cerevisiae deletion strains, locus YLR102C, strain apc9, stronger effect = lower value 0.993 | S. cerevisiae deletion strains, locus YLR113W, strain HOG1, stronger effect = lower value 0.973 | S. cerevisiae deletion strains, locus YLR221C, strain rsa3, stronger effect = lower value 0.968 | S. cerevisiae deletion strains, locus YLR258W, strain gsy2, stronger effect = lower value 0.98 | S. cerevisiae deletion strains, locus YLR262C, strain YPT6 (second series), stronger effect = lower value 0.981 | S. cerevisiae deletion strains, locus YLR262C, strain YPT6, stronger effect = lower value 0.974 | S. cerevisiae deletion strains, locus YLR268W, strain sec22, stronger effect = lower value 1.05 | S. cerevisiae deletion strains, locus YLR320W, strain mms22, stronger effect = lower value 0.982 | S. cerevisiae deletion strains, locus YLR330W, strain CHS5, stronger effect = lower value 0.994 | S. cerevisiae deletion strains, locus YLR342W, strain FKS1 (second series), stronger effect = lower value 1.01 | S. cerevisiae deletion strains, locus YLR342W, strain FKS1, stronger effect = lower value 0.992 | S. cerevisiae deletion strains, locus YLR357W, strain rsc2, stronger effect = lower value 0.939 | S. cerevisiae deletion strains, locus YLR370C, strain arc18, stronger effect = lower value 0.982 | S. cerevisiae deletion strains, locus YLR384C, strain iki3, stronger effect = lower value 0.994 | S. cerevisiae deletion strains, locus YLR418C, strain cdc73, stronger effect = lower value 0.997 | S. cerevisiae deletion strains, locus YML016C, strain PPZ1, stronger effect = lower value 0.988 | S. cerevisiae deletion strains, locus YML032C, strain rad52, stronger effect = lower value 1.01 | S. cerevisiae deletion strains, locus YML120C, strain ndi1, stronger effect = lower value 0.969 | S. cerevisiae deletion strains, locus YML124C, strain tub3, stronger effect = lower value 1 | S. cerevisiae deletion strains, locus YMR058W, strain fet3, stronger effect = lower value 1.01 | S. cerevisiae deletion strains, locus YMR078C, strain ctf18, stronger effect = lower value 0.985 | S. cerevisiae deletion strains, locus YMR125W, strain sto1, stronger effect = lower value 0.955 | S. cerevisiae deletion strains, locus YMR129W, stronger effect = lower value 0.983 | S. cerevisiae deletion strains, locus YMR205C, strain PFK2, stronger effect = lower value 0.985 | S. cerevisiae deletion strains, locus YMR223W, strain ubp8, stronger effect = lower value 0.976 | S. cerevisiae deletion strains, locus YMR231W, strain pep5, stronger effect = lower value 0.979 | S. cerevisiae deletion strains, locus YMR307W, strain GAS1, stronger effect = lower value 1 | S. cerevisiae deletion strains, locus YNL067W, strain RPL9B, stronger effect = lower value 0.99 | S. cerevisiae deletion strains, locus YNL071W, strain lat1, stronger effect = lower value 0.969 | S. cerevisiae deletion strains, locus YNL153C, strain GIM3, stronger effect = lower value 0.987 | S. cerevisiae deletion strains, locus YNL183C, strain NPR1, stronger effect = lower value 0.942 | S. cerevisiae deletion strains, locus YNL209W, strain ssb2, stronger effect = lower value 0.967 | S. cerevisiae deletion strains, locus YNL233W, strain BNI4, stronger effect = lower value 0.994 | S. cerevisiae deletion strains, locus YNL248C, strain rpa49, stronger effect = lower value 0.974 | S. cerevisiae deletion strains, locus YNL250W, strain rad50, stronger effect = lower value 1 | S. cerevisiae deletion strains, locus YNL271C, strain bni1, stronger effect = lower value 0.998 | S. cerevisiae deletion strains, locus YNL298W, strain CLA4, stronger effect = lower value 1 | S. cerevisiae deletion strains, locus YNL307C, strain MCK1, stronger effect = lower value 1 | S. cerevisiae deletion strains, locus YNL322C, strain KRE1 (second series), stronger effect = lower value 0.959 | S. cerevisiae deletion strains, locus YNR049C, strain mso1, stronger effect = lower value 0.98 | S. cerevisiae deletion strains, locus YNR052C, strain pop2, stronger effect = lower value 0.995 | S. cerevisiae deletion strains, locus YOL006C, strain TOP1, stronger effect = lower value 0.968 | S. cerevisiae deletion strains, locus YOL012C, strain htz1 1.31 | S. cerevisiae deletion strains, locus YOL147C, strain pex11, stronger effect = lower value 1 | S. cerevisiae deletion strains, locus YOR001W, strain rrp6, stronger effect = lower value 0.948 | S. cerevisiae deletion strains, locus YOR061W, strain CKA2, stronger effect = lower value 0.968 | S. cerevisiae deletion strains, locus YOR069W, strain VPS5, stronger effect = lower value 1 | S. cerevisiae deletion strains, locus YOR070C, strain gyp1, stronger effect = lower value 0.991 | S. cerevisiae deletion strains, locus YOR080W, strain dia2, stronger effect = lower value 0.972 | S. cerevisiae deletion strains, locus YOR083W, strain WHI5, stronger effect = lower value 0.964 | S. cerevisiae deletion strains, locus YOR106W, strain vam3, stronger effect = lower value 0.981 | S. cerevisiae deletion strains, locus YOR136W, strain idh2, stronger effect = lower value 0.983 | S. cerevisiae deletion strains, locus YOR144C, strain elg1, stronger effect = lower value 0.996 | S. cerevisiae deletion strains, locus YOR184W, strain ser1, stronger effect = lower value 0.994 | S. cerevisiae deletion strains, locus YOR231W, strain MKK1, stronger effect = lower value 0.978 | S. cerevisiae deletion strains, locus YOR265W, strain rbl2, stronger effect = lower value 1.02 | S. cerevisiae deletion strains, locus YOR270C, strain vph1, stronger effect = lower value 0.919 | S. cerevisiae deletion strains, locus YOR290C, strain snf2, stronger effect = lower value 0.974 | S. cerevisiae deletion strains, locus YOR316C, strain cot1, stronger effect = lower value 0.984 | S. cerevisiae deletion strains, locus YPL051W, strain arl3, stronger effect = lower value 1.01 | S. cerevisiae deletion strains, locus YPL055C, strain LGE1, stronger effect = lower value 0.939 | S. cerevisiae deletion strains, locus YPL078C, strain atp4, stronger effect = lower value 0.992 | S. cerevisiae deletion strains, locus YPL106C, strain sse1, stronger effect = lower value 0.983 | S. cerevisiae deletion strains, locus YPL240C, strain hsp82, stronger effect = lower value 0.99 | S. cerevisiae deletion strains, locus YPL241C, strain CIN2, stronger effect = lower value 0.996 | S. cerevisiae deletion strains, locus YPL256C, strain CLN2, stronger effect = lower value 0.968 | S. cerevisiae deletion strains, locus YPR119W, strain clb2, stronger effect = lower value 0.983 | S. cerevisiae deletion strains, locus YPR141C, strain kar3, stronger effect = lower value 0.983 | S. cerevisiae deletion strains, locus YPR163C, strain tif3, stronger effect = lower value 1 | S. cerevisiae deletion strains, locus YPR167C, strain met16, stronger effect = lower value 0.989 | S. cerevisiae deletion strains, strain wtn01, stronger effect = lower value 1.01 | S. cerevisiae strains, strain wild type, stronger effect = lower value 0.988
